Results filed as inconclusive are left out. A call without a number means that no potency is given here. Calls of active or inactive are those of the source. The call rests on the fitted dose curve; in most records, active means well fitted curve in the direction sought with a large enough effect; inconclusive means small, poorly fitted or top-dose-only effect, or another doubt; inactive means no such curve, though single readings can be large; an effect the other way counts as inactive or inconclusive.
biological target: Aldehyde dehydrogenase, mitochondrial (Homo sapiens) (UniProt P05091); experiment: qHTS for Inhibitors of the Aldehyde Dehydrogenase Family (ALDH2) Primary screen (AID 2061308); conditions: ALDH2 enzyme inhibition qHTS, 1536-well; series mostly up to 56 µM; further: nearly all actives have a fitted effect of over 55% in size

Structure (SMILES) | Potency
CCCN(C)c1ncnc2ccc(-c3ccc4c(c3)OCO4)cc12 | inactive
COC(=O)c1ccc2c(c1)S(=O)(=O)NC2=O | inactive
O=C1CCCC2=C1C(c1[nH]ncc1Cl)N=C(Nc1ccccc1)N2 (stereo not given) | inactive
COC(=O)C1=CO[C@@H](O[C@@H]2O[C@H](CO)[C@@H](O)[C@H](O)[C@H]2O)C2C1C(=O)C[C@H]2C (stereo not given in full) | inactive
O=S(=O)(c1ccc2c(c1)OCCO2)N1CCN(S(=O)(=O)c2cccc[n+]2[O-])CC1 | inactive
O=C(Nc1ccc(-c2nc3ccccc3[nH]2)cc1)c1ccc2n[nH]nc2c1 | inactive
CC(C)(C)OC(=O)Cc1nnc(-c2nc3ccccc3[nH]2)o1 | inactive
CCCCc1ccc(-c2ccc(=O)n(CC(=O)NCCc3ccccc3)n2)cc1 | inactive
FC(F)(F)c1cccc(Nc2ccc(CNc3nc(-c4ccccc4C(F)(F)F)nc4ccccc34)cc2)c1 | inactive
COc1ccc(-c2ccc3nnc(-c4ccccc4OC)n3n2)cc1OC | inactive
Cc1ccc(S(=O)(=O)Nc2ccc(F)cc2C(=O)Nc2nc(-c3ccccc3)cs2)cc1 | inactive
CC(=O)Nc1sc2c(c1C(=O)O)CCNC2 | inactive
Fc1cccc(-c2nc3ccccc3s2)c1 | inactive
Cc1cc(C)nc(NC(=S)N2CC3CN(c4ccc(Cl)cc4C(F)(F)F)CC3C2)c1 (stereo not given) | inactive
COc1ccc(C2=Nn3c(nnc3-c3ccccc3OC)SC2)cc1OCC1CC1 | inactive
Cc1nnc(-c2cnn(C)c2N)o1 | inactive
O=C1CCc2cc(S(=O)(=O)Nc3cccc(-c4ccccc4)c3)ccc2N1 | inactive
O=C(/C=C/c1ccc(C(F)(F)F)cc1)Nc1cccc([S+](=O)([O-])Nc2ccccc2F)c1 | inactive
O=c1c2ccccc2nc2sc(Nc3cccc(Br)c3)nn12 | inactive
C#CCOc1cc(C2=Nn3c(nnc3-c3ccc(OCC(C)=O)cc3)SC2)ccc1OC | inactive

Structure (SMILES) | Potency
COc1ccccc1-n1cnc2cc(C(=O)N3CCCCC3)ccc21 | inactive
Cn1nnnc1Sc1ncnc2scc(-c3ccsc3)c12 | inactive
COC1CC(O[C@H]2CC[C@]3(C)C4CC[C@@]5(C)C(=O)[C@]4(CC[C@@H]3C2)CC[C@@H]5C2=CC(=O)OC2)OC(C)C1OC1OC(COC2OC(CO)C(O)C(O)C2O)C(O)C(O)C1O (stereo not given in full) | inactive
C=C1C(=O)O[C@@H]2C(OC(=O)/C(C)=C\C)/C(C)=C\C(=O)/C=C(\C)C[C@H](O)[C@@H]12 (stereo not given in full) | inactive
O=C(OCC#CCSc1nnc(-c2cccc3ccccc23)o1)c1cc2ccccc2o1 | inactive
Cc1ccc(CSc2nnc(-c3cccc4ccccc34)o2)cc1 | inactive
O=C1c2ccccc2C(=O)N1Cc1ccccn1 | inactive
O=C(NCCc1nc2ccccc2n1CCOc1ccc(Cl)cc1)C1CCCCC1 | inactive
N[C@H](C(=O)Nc1ccc(Cl)cc1C(=O)c1ccc[nH]1)c1ccccc1 | inactive
CC(C)c1ccccc1-c1nccc(NCc2ccc(-c3ccnc(C(F)(F)F)c3)cc2)n1 | inactive
O=C(OCC#CCSc1nnc(-c2cccs2)o1)c1ccc(F)cc1 | inactive
O=C(Cc1ccccc1)Nc1ccc(S(=O)(=O)Nc2nccs2)cc1 | inactive
CC(C)(C)OC(=O)NCC(=O)NNC(=O)C(C(=O)OCc1ccccc1)c1ccccc1 (stereo not given) | inactive
COc1ccc(C2Nc3ccccc3C(=O)N2Cc2ccco2)cc1CSc1c(C)cccc1C (stereo not given) | inactive
CCCn1c(C)nc2c(N3CCCN(Cc4ccccc4)CC3)nc(C)nc21 | inactive
CC(=O)Nc1sc2c(c1C(O)c1nc3ccccc3s1)CCN(C(C)C)C2 (stereo not given) | inactive
O=C(OCC#CCSc1nnc(-c2ccc3ccccc3c2)o1)c1ccsc1 | inactive
CCCn1c(-c2ccc(F)cc2)nc2c(NCCN3CCCC3)nc(C)nc21 | inactive
CC(C)c1ccc(=O)n(CC(=O)NCCc2ccccc2)n1 | inactive
Cn1c(=O)c2c(nc(OC3CCN(C(=O)C4CC4)CC3)n2CCC(C)(C)C)n(C)c1=O | inactive

biological target: Retinaldehyde dehydrogenase 3 (Homo sapiens) (UniProt P47895); experiment: qHTS for Inhibitors of the Aldehyde Dehydrogenase Family (ALDH1A3) Primary screen (AID 2061315); conditions: ALDH inhibition qHTS; series mostly up to 56 µM

Structure (SMILES) | Potency
CCCN(C)c1ncnc2ccc(-c3ccc4c(c3)OCO4)cc12 | inactive
COC(=O)c1ccc2c(c1)S(=O)(=O)NC2=O | inactive
O=C1CCCC2=C1C(c1[nH]ncc1Cl)N=C(Nc1ccccc1)N2 (stereo not given) | inactive
COC(=O)C1=CO[C@@H](O[C@@H]2O[C@H](CO)[C@@H](O)[C@H](O)[C@H]2O)C2C1C(=O)C[C@H]2C (stereo not given in full) | inactive
O=S(=O)(c1ccc2c(c1)OCCO2)N1CCN(S(=O)(=O)c2cccc[n+]2[O-])CC1 | inactive
O=C(Nc1ccc(-c2nc3ccccc3[nH]2)cc1)c1ccc2n[nH]nc2c1 | inactive
CC(C)(C)OC(=O)Cc1nnc(-c2nc3ccccc3[nH]2)o1 | inactive
CCCCc1ccc(-c2ccc(=O)n(CC(=O)NCCc3ccccc3)n2)cc1 | inactive
FC(F)(F)c1cccc(Nc2ccc(CNc3nc(-c4ccccc4C(F)(F)F)nc4ccccc34)cc2)c1 | inactive
COc1ccc(-c2ccc3nnc(-c4ccccc4OC)n3n2)cc1OC | inactive
Cc1ccc(S(=O)(=O)Nc2ccc(F)cc2C(=O)Nc2nc(-c3ccccc3)cs2)cc1 | inactive
CC(=O)Nc1sc2c(c1C(=O)O)CCNC2 | inactive
Fc1cccc(-c2nc3ccccc3s2)c1 | inactive
Cc1cc(C)nc(NC(=S)N2CC3CN(c4ccc(Cl)cc4C(F)(F)F)CC3C2)c1 (stereo not given) | inactive
COc1ccc(C2=Nn3c(nnc3-c3ccccc3OC)SC2)cc1OCC1CC1 | inactive
Cc1nnc(-c2cnn(C)c2N)o1 | inactive
O=C1CCc2cc(S(=O)(=O)Nc3cccc(-c4ccccc4)c3)ccc2N1 | inactive
O=C(/C=C/c1ccc(C(F)(F)F)cc1)Nc1cccc([S+](=O)([O-])Nc2ccccc2F)c1 | inactive
O=c1c2ccccc2nc2sc(Nc3cccc(Br)c3)nn12 | inactive
C#CCOc1cc(C2=Nn3c(nnc3-c3ccc(OCC(C)=O)cc3)SC2)ccc1OC | inactive

Structure (SMILES) | Potency
COc1ccccc1-n1cnc2cc(C(=O)N3CCCCC3)ccc21 | inactive
Cn1nnnc1Sc1ncnc2scc(-c3ccsc3)c12 | inactive
COC1CC(O[C@H]2CC[C@]3(C)C4CC[C@@]5(C)C(=O)[C@]4(CC[C@@H]3C2)CC[C@@H]5C2=CC(=O)OC2)OC(C)C1OC1OC(COC2OC(CO)C(O)C(O)C2O)C(O)C(O)C1O (stereo not given in full) | inactive
C=C1C(=O)O[C@@H]2C(OC(=O)/C(C)=C\C)/C(C)=C\C(=O)/C=C(\C)C[C@H](O)[C@@H]12 (stereo not given in full) | inactive
O=C(OCC#CCSc1nnc(-c2cccc3ccccc23)o1)c1cc2ccccc2o1 | inactive
Cc1ccc(CSc2nnc(-c3cccc4ccccc34)o2)cc1 | inactive
O=C1c2ccccc2C(=O)N1Cc1ccccn1 | inactive
O=C(NCCc1nc2ccccc2n1CCOc1ccc(Cl)cc1)C1CCCCC1 | inactive
N[C@H](C(=O)Nc1ccc(Cl)cc1C(=O)c1ccc[nH]1)c1ccccc1 | inactive
CC(C)c1ccccc1-c1nccc(NCc2ccc(-c3ccnc(C(F)(F)F)c3)cc2)n1 | inactive
O=C(OCC#CCSc1nnc(-c2cccs2)o1)c1ccc(F)cc1 | inactive
O=C(Cc1ccccc1)Nc1ccc(S(=O)(=O)Nc2nccs2)cc1 | inactive
CC(C)(C)OC(=O)NCC(=O)NNC(=O)C(C(=O)OCc1ccccc1)c1ccccc1 (stereo not given) | inactive
COc1ccc(C2Nc3ccccc3C(=O)N2Cc2ccco2)cc1CSc1c(C)cccc1C (stereo not given) | inactive
CCCn1c(C)nc2c(N3CCCN(Cc4ccccc4)CC3)nc(C)nc21 | inactive
CC(=O)Nc1sc2c(c1C(O)c1nc3ccccc3s1)CCN(C(C)C)C2 (stereo not given) | inactive
O=C(OCC#CCSc1nnc(-c2ccc3ccccc3c2)o1)c1ccsc1 | inactive
CCCn1c(-c2ccc(F)cc2)nc2c(NCCN3CCCC3)nc(C)nc21 | inactive
CC(C)c1ccc(=O)n(CC(=O)NCCc2ccccc2)n1 | inactive
Cn1c(=O)c2c(nc(OC3CCN(C(=O)C4CC4)CC3)n2CCC(C)(C)C)n(C)c1=O | inactive

From PubChem BioAssay (NCATS)
